Results taken from PubChem BioAssay (NCI).
Compounds without any hit were thinned out: in the full panel of roughly 83,000, 20% have a hit.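 Note: values are percent growth. 100 is the growth of untreated cells, values between 100 and 0 indicate rising inhibition; between -100 and 0 indicates cell death.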 Calls of active or inactive are those of the source. Rule for the calls: active = growth percent below 10; inactive = the rest.

Assays:
Assay in all cases: NCI-60 one-dose screen, 48 h (100 = growth as untreated, 0 = no growth, -100 = all killed)
Conditions in all cases: 10 µM
[1] = test system: HCT-15 colon
[2] = test system: HT29 colon
[3] = test system: SNB-75 CNS
[4] = test system: SNB-19 CNS
[5] = test system: U251 CNS
[6] = test system: PC-3 prostate
[7] = test system: SK-MEL-5 melanoma
[8] = test system: UACC-62 melanoma
[9] = test system: LOX IMVI melanoma
[10] = test system: SN12C renal
[11] = test system: TK-10 renal
[12] = test system: ACHN renal
[13] = test system: CAKI-1 renal
[14] = test system: A498 renal
[15] = test system: CCRF-CEM leukemia
[16] = test system: MOLT-4 leukemia
[17] = test system: SK-MEL-2 melanoma
[18] = test system: EKVX NSCLC
[19] = test system: UO-31 renal
[20] = test system: SK-MEL-28 melanoma

Measured: growth

Nc1nc(Cn2c(-c3nonc3N)nc3ccccc32)nc(N2CCCCC2)n1
inactive: [1] 84.8% | [2] 105% | [3] 76.4% | [4] 87% | [5] 96.9% | [6] 78% | [7] 83.2% | [8] 84.3% | [9] 90% | [10] 98.2% | [11] 109% | [12] 95.3% | [13] 85.8% | [14] 88.6% | [15] 85.7% | [16] 83.2%

CCOC(=O)c1cc(C(=O)c2ccc(Cl)cc2)n2ccc(-c3cc[n+](CC(=O)c4ccc(OC)cc4)cc3)cc12
inactive: [1] 75.5% | [3] 93.2% | [4] 77% | [5] 13.2% | [6] 51.5% | [7] 98.3% | [8] 107% | [9] 12.9% | [17] 97.6% | [18] 96.4% | [10] 102% | [19] 73.5% | [11] 124% | [12] 96.4% | [14] 73.9% | [16] 11.1%
active: [2] -9.81% | [15] -3.14%

CC(=O)Nc1ccc(CC[C@H]2CCC/C=C/[C@@H]3C[C@H](O)C[C@H]3[C@H](O)/C=C/C(=O)O2)cc1
inactive: [3] 30.3% | [4] 25.9% | [5] 15.2% | [6] 18.9% | [8] 18.7% | [13] 16%
active: [1] 9.69% | [2] -26.2% | [7] -88.6% | [9] -64.9% | [17] -28.6% | [18] 8.89% | [10] 5.85% | [19] 6.87% | [11] -45.5% | [12] 4.68% | [14] -32.9% | [15] -4.29% | [16] -6.82%

OCC1OC2C(NC(=S)N2c2ccccc2)C(O)C1O (stereo not drawn)
inactive: [1] 99.2% | [2] 101% | [3] 99.6% | [4] 91.9% | [5] 97.5% | [6] 96% | [7] 98.5% | [9] 100% | [20] 105% | [17] 111% | [18] 101% | [10] 91.1% | [19] 101% | [11] 109% | [12] 103% | [13] 91.4% | [14] 95.1% | [15] 93.6% | [16] 107%

O=C(Nc1ccc(NS(=O)(=O)c2ccc(F)cc2)cc1)C12CC3CC(CC(C3)C1)C2
inactive: [1] 86.8% | [2] 89.6% | [3] 90% | [4] 93.7% | [5] 91.3% | [6] 78.8% | [7] 93.9% | [9] 92.2% | [20] 99.9% | [17] 107% | [18] 74.4% | [10] 92.6% | [19] 75.1% | [11] 96.7% | [12] 102% | [13] 86% | [14] 90.8% | [15] 84.2% | [16] 77.7%

c1ccc2c(c1)Cc1ccccc1N2CCN1CCCCC1
inactive: [1] 94.2% | [2] 74.4% | [3] 94.7% | [4] 90.6% | [5] 90.1% | [6] 82.7% | [7] 95.5% | [9] 87.8% | [20] 110% | [17] 97% | [18] 101% | [19] 83.8% | [11] 104% | [12] 89.6% | [13] 90.7% | [14] 107% | [15] 98.7% | [16] 83.3%

S=C1N(c2ccccc2)CN(C2CCCCC2)CN1c1ccccc1
inactive: [1] 95.3% | [2] 99.5% | [3] 90.1% | [4] 95.3% | [5] 98.5% | [6] 84% | [7] 97.9% | [9] 95.6% | [20] 104% | [17] 106% | [10] 103% | [19] 92.3% | [12] 97.6% | [14] 103% | [15] 80.6% | [16] 125%

Clc1nc2ccc(Br)cc2cc1-c1nc2ccccc2[nH]1
inactive: [1] 92.3% | [2] 106% | [3] 42.4% | [4] 91% | [5] 81% | [6] 39.6% | [7] 84.7% | [9] 69.5% | [20] 105% | [17] 120% | [18] 50.3% | [10] 15.2% | [19] 79.7% | [13] 84.2% | [14] 39.9% | [15] 72.9% | [16] 47.2%
active: [12] 2.34%
